# Bioassay records (PubChem)
# Sa RN4220 lethal: kills Staphylococcus aureus RN4220; S. aureus RN4220 growth, OD600, 16 h; 0.33% of 330,000 active; inhibition, % (concentration not given with the values); in the data active means inhibition above about 85%;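 further: plate controls were untreated cells for no effect and reference antibiotic for full effect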
# DUSP3 inh: inhibitors of human VHR1 phosphatase (DUSP3); AID 1654; inhibition, % at 13.3 µM; recombinant VHR phosphatase, pNPP absorbance; 0.52% of 290,000 active; in the data active means inhibition above about 50%
# Target sequence (P51452 whole entry, looked up): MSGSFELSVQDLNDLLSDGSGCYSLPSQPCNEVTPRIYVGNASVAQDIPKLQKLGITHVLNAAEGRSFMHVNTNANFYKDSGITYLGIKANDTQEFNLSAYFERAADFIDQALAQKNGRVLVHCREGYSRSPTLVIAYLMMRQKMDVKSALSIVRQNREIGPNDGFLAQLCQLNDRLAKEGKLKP
# Mtb hypoxia inh: Mtb hypoxia fluorescent reporter inhibition; 0.1% of 300,000 active; M. tuberculosis hypoxia-regulated fluorescent reporter, fluorescence; fluorescence inhibition, % (concentration not given with the values); in the data active means fluorescence inhibition mostly above about 23%, no sharp cut-off; inactive means mostly below about 17%
# PriA SSB inh: inhibitors of Klebsiella pneumoniae PriA binding to SSB C-terminal tail. AlphaScreen SSBct-PriA binding, biotinylated peptide. AID 1272365. 0.6% of 430,000 active. inhibition, % at 33 µM; in the data active means inhibition mostly above about 37%, no sharp cut-off; inactive means mostly below about 20%;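 further: plate controls were negative control peptide for no effect and reference peptide for full effect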
# ugtP null kill: compounds lethal to S. aureus RN4220 ugtP deletion mutant | OD600 growth, 16 h | growth inhibition, % (concentration not given with the values) | 0.54% of 330,000 active; in the data active means growth inhibition above about 68%;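 further: plate controls were untreated wells for no effect and antibiotic for full effect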
# PfHsp40 rescue: rescue of PfHsp40-mediated yeast toxicity | S. cerevisiae expressing PfHsp40, growth rescue, ATP luminescence | growth rescue, % at 12.5 µM | 0.68% of 340,000 active; in the data active means growth rescue above about 28%, passing the limit was not always enough; inconclusive means no clear call, values can overlap the other calls;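 further: yeast W303a lacking pdr1 and pdr3 grown in galactose medium; growth measured after three days at 30 °C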
# * = called active by the depositor; ? = inconclusive; . = no result given; + = active, no number; ! = repeats disagree. Rows were chosen to be rich in hits. Some 1.8% of all compounds tested hit in one or more screens of this group.
SMILES,Sa RN4220 lethal,DUSP3 inh,Mtb hypoxia inh,PriA SSB inh,ugtP null kill,PfHsp40 rescue
O=C(NCc1cccs1)NC[C@@H](c1ccco1)N1CCOCC1,.,.,.,-15,.,.
O=C(NN=Cc1cc(Cl)ccc1O)c1ccc(Br)cc1,74,.,13,-12,90*,.
COc1cc2ccccc2nn1,2,-15,7,-6,5,0
COc1ccccc1NC(=O)CCN1CCN(C)CC1,2,-23,11,-4,6,1
Cc1ccccc1S(=O)(=O)Cc1ccc(C(=O)NCc2ccccc2)o1,5,57*,8,-2,8,-2
C=CCCCCCCCCC(=O)N1CCN(c2cc3c(cc2F)c(=O)c(C(=O)O)cn3CC)CC1,-5,20,3,-9,93*,-1
O=C(NN=Cc1ccc([N+](=O)[O-])o1)c1cn(-c2ccccc2)nc1-c1ccc(Cl)cc1,99*,.,-11,2,99*,.
O=C(/C=C/c1ccc(S(=O)(=O)N2CCOCC2)cc1)NCCc1ccc(C(F)(F)F)cc1,-1,.,25*,-7,3,0
CCOC(=O)Nc1nc(CC(=O)Nc2ccccc2C(C)C)cs1,.,.,.,-13,.,.
CCn1nc(C)cc1C(=O)N1CCOCC1,.,.,.,-1,.,.
COc1ccc(-c2noc(C3CCN(CC(=O)NCc4ccco4)CC3)n2)cc1,.,.,.,-8,.,.
O=C(CSc1nnc2ccc(-c3ccccn3)nn12)NCc1ccc(F)cc1,.,.,.,16,.,.
COc1ccc(/C=C/C(=O)c2c(O)ccc3c(C)cc(=O)oc23)cc1,5,39,12,-14,89*,-1
O=C1c2ccccc2NC(c2ccc(Br)o2)N1O (configuration not stated),-7,.,2,-13,-11,-1
CCCc1ccc(-c2cc(C(=O)NN=Cc3ccc([N+](=O)[O-])o3)c3ccccc3n2)cc1,108*,.,.,10,99*,.
O=C(Nc1ccc(F)cc1)c1ccc2noc(-c3ccccc3)c2c1,.,.,.,-3,.,.
Cc1cccc(C2(c3cccc(C)c3)CC2C(=O)Nc2ccc([N+](=O)[O-])cc2O)c1 (configuration not stated),100*,15,18,-9,100*,1
CCCCCCCCCCOC(=O)Cn1c(COc2ccc(OC)cc2)[n+](C)c2ccccc21,.,10,.,-6,.,383*!
CC(=NNS(=O)(=O)c1cccc([N+](=O)[O-])c1)c1ccncc1,8,.,6,-11,8,.
Cc1ccc(S(=O)(=O)Cc2ccc(C(=O)N3CCN(c4cccc(C)c4C)CC3)o2)cc1,18,13,1,0,-3,41*
CCc1ccc(OCC(=O)Nc2cccc3c2CCCC3)cc1,25,-2,6,51*,99*,8
CC(C)=CCc1c(O)cc2c(=O)c3ccc(O)cc3oc2c1O,-3,.,.,4,35,147*
c1ccc(CC2CCN(Cc3ccccn3)CC2)cc1,0,27,17,-14,2,50*
CCn1nccc1C(=O)Nc1nnc(-c2ccc(OC)cc2OC)o1,.,.,.,9,.,.
O=C(Cn1nc(C(F)F)cc1C1CC1)N1CCCC1,5,59*,6,-5,3,0
SMILES,Sa RN4220 lethal,DUSP3 inh,Mtb hypoxia inh,PriA SSB inh,ugtP null kill,PfHsp40 rescue
COc1ccc(NC(=O)CSc2ncc(S(=O)(=O)c3ccc(C)cc3C)c(=O)[nH]2)cc1Cl,.,.,.,-12,.,.
Cc1ccc(CN=c2c([N+](=O)[O-])nn(-c3cccc(C)c3)n2O)cc1,-2,17,9,16,13,-1
COc1ccc(S(=O)(=O)NCCn2ccnc2-c2ncccn2)c(C)c1,.,.,.,81*,.,.
Cc1ccc(C)c(C(O)=C2C(=O)C(=O)N(CCN3CCOCC3)C2c2ccccc2F)c1 (configuration not stated),.,.,.,48*,.,.
COc1ccc(C2=Nn3c(nnc3-c3ccccc3OC)SC2)cc1OC,7,38,4,1,0,0
Nc1ccc2nc(CCCCc3nc4ccccc4[nH]3)[nH]c2c1,-3,52*,-3,10,-4,0
NS(=O)(=O)c1ccc(NC(=S)NC(=O)/C=C/c2cccs2)cc1,83,3,0,-6,+,1
CC(=O)C1C(c2cccc(C(F)(F)F)c2)NC(=O)N(Cc2ccccc2)C1C (configuration not stated),4,.,15,.,7,.
Cn1nc(-c2ccc(F)cc2)cc1C(=O)NCc1ccsc1,.,.,.,-22,.,.
CCCCC(=O)NC(=S)NNC(=O)CCc1ccccc1,-7,9,13,-18,19,337*
CN(N=Cc1cc(Cl)cc(Cl)c1O)C(=S)NC(C)(C)C,100*,.,13,-17,100*,.
CCOc1ccc(S(=O)(=O)N2CCc3ccccc3C2)cc1,-1,23,6,-29,5,0
COc1cnc(-c2ccccn2)nc1Oc1ccccc1Cl,3,-5,5,2,-2,-1
Cc1cc(C(=O)Nc2nc(-c3ccccn3)cs2)c(C)o1,.,.,.,82*,.,.
O=C(NNC(=O)c1ccc2ccccc2c1O)Nc1ccc(F)cc1,-2,28,3,-11,-7,2
COc1ccc([C@@]2(C)NN=C3Oc4ccccc4N32)cc1,.,.,.,-18,.,.
Cn1c(=O)c(C(=O)NNC(=O)c2ccc(Br)cc2)c(O)c2ccccc21,98*,-64,13,-8,100*,?
COc1ccc2c3c(cccc13)C(=O)N(O)C2=O,-1,-11,5,-13,20,12
COc1ccccc1CNC(=O)Cc1csc(SCC(=O)c2cccs2)n1,.,.,.,-2,.,.
Cc1cccc(NC(=O)Nc2ccc3c(c2)N(C)C(=O)CS3)n1,7,34,5,104*,4,-1
COc1ccc(CC(=O)Nc2nccs2)cc1OC,2,-3,-5,-6,-6,0
O=C(Nc1nc(-c2nc3ccccc3s2)cs1)c1ccc(Br)s1,.,.,.,-4,.,.
COc1ccc(C(=O)NCC2CCN(c3ccncc3)CC2)c(OC)c1OC,.,.,.,-5,.,.
CCC(C(=O)C(C)C(O)C(C)CCc1ccc(C)c(O)c1C(=O)O)C1O[C@](CC)(C2CC[C@](O)(CC)C(C)O2)CC1C (some centres not stated),99*,.,17,.,90*,.
CN(CCO)c1cc(Sc2nc3ccccc3s2)c2nonc2c1[N+](=O)[O-],57,29,19,8,88*,1
SMILES,Sa RN4220 lethal,DUSP3 inh,Mtb hypoxia inh,PriA SSB inh,ugtP null kill,PfHsp40 rescue
CSc1ncccc1C(=O)NCC(O)c1ccc2c(c1)CCO2 (configuration not stated),.,.,.,7,.,.
CC(=O)N1CCc2c(sc(NC(=O)Cc3ccc(F)cc3)c2C(N)=O)C1,6,2,0,0,11,-1
CC(=O)N1c2ccccc2Oc2cc3ccccc3cc21,6,5,-3,-8,-12,6
COc1ccc(Cn2c(O)c(C=C3C=CC=N3)c(=O)[nH]c2=O)cc1,.,.,.,-3,.,.
Cc1ccc(C(=O)N2C(=O)C(c3ccccc3)Oc3ccccc32)cc1 (configuration not stated),-1,-2,0,-12,8,110*
COc1ccccc1CN1CCCC(CN(CCN(C)C)C(=O)c2ccc(C)cc2)C1 (configuration not stated),0,51*,16,-3,8,3
